In PubChem BioAssay AID1159580 (chemical genetic matrix, 2015):
Several values for one entry are separate records, joined by “and”; a condition that tells them apart may be missing. Equal values may be shown once. Out of some 5,500 compounds screened, about 2,000 (36%) were called active. Not shown: some 18% with an inconclusive outcome. Cut-off read from the data, not from the text of the source: active = normalized growth mostly below about 0.91 (no sharp cut-off); inconclusive = no clear call, values can overlap the other calls; inactive = mostly above about 0.92. Some of the results follow.

Assay: chemical genetic growth profiling, strain panel (AID 1159580);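 note: tested at 20 µM; growth read once vehicle control cultures reached saturation at 30 °C; 1 = growth at the plate median or of vehicle wells; lower values mean less growth of the strain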
Details: S. cerevisiae deletion strains, growth OD

Measured: normalized growth

CC1=C2C(=CO[C@H](C)[C@H]2C)C(=O)C(C(=O)O)=C1O
active: locus YHR079C, strain IRE1, stronger effect = lower value 0.794
0.947 (inactive) and 0.851 (active): locus YJL095W, strain BCK1, stronger effect = lower value
inactive: locus YAL021C, strain ccr4, stronger effect = lower value 0.993 | locus YAL026C, strain drs2, stronger effect = lower value 0.982 | locus YAL030W, strain snc1, stronger effect = lower value 0.977 | locus YBL061C, strain skt5, stronger effect = lower value 0.977 | locus YBR009C, strain hhf1, stronger effect = lower value 0.975 | locus YBR021W, strain FUR4, stronger effect = lower value 0.995 | locus YBR023C, strain chs3, stronger effect = lower value 0.97 | locus YBR171W, strain sec66, stronger effect = lower value 0.981 | locus YBR229C, strain ROT2, stronger effect = lower value 0.978 | locus YBR231C, strain swc5, stronger effect = lower value 0.979 | locus YBR279W, strain paf1, stronger effect = lower value 0.989 | locus YCL011C, strain gbp2, stronger effect = lower value 0.975 | locus YCL016C, strain dcc1, stronger effect = lower value 0.967 | locus YCL029C, strain bik1, stronger effect = lower value 0.986 | locus YCL061C, strain MRC1, stronger effect = lower value 0.967 | locus YCL069W, strain vba3, stronger effect = lower value 0.991 | locus YCR088W, strain abp1, stronger effect = lower value 0.973 | locus YDL005C, strain med2, stronger effect = lower value 0.971 | locus YDL035C, strain GPR1, stronger effect = lower value 0.995 | locus YDL040C, strain nat1, stronger effect = lower value 0.98 | locus YDL074C, strain BRE1, stronger effect = lower value 0.996 | locus YDL101C, strain DUN1, stronger effect = lower value 0.989 | locus YDL134C, strain PPH21, stronger effect = lower value 0.996 | locus YDL185W, strain tfp1, stronger effect = lower value 0.991 | locus YDL192W, strain arf1, stronger effect = lower value 0.983 | locus YDR001C, strain nth1, stronger effect = lower value 0.98 | locus YDR069C, strain doa4, stronger effect = lower value 0.976 | locus YDR101C, strain arx1, stronger effect = lower value 0.983 | locus YDR137W, strain rgp1, stronger effect = lower value 0.912 | locus YDR150W, strain NUM1, stronger effect = lower value 0.981 | locus YDR159W, strain sac3, stronger effect = lower value 0.957 | locus YDR162C, strain NBP2, stronger effect = lower value 0.978 | locus YDR195W, strain ref2 0.969 | locus YDR297W, strain sur2, stronger effect = lower value 0.989 | locus YDR318W, strain mcm21, stronger effect = lower value 0.989 | locus YDR334W, strain swr1, stronger effect = lower value 0.991 | locus YDR335W, strain msn5, stronger effect = lower value 0.994 | locus YDR388W, stronger effect = lower value 0.979 | locus YDR392W, strain spt3, stronger effect = lower value 0.821 | locus YDR502C, strain sam2, stronger effect = lower value 0.971 | locus YEL003W, strain gim4, stronger effect = lower value 0.988 | locus YEL037C, strain rad23, stronger effect = lower value 0.997 | locus YEL061C, strain CIN8 (second series), stronger effect = lower value 0.99 | locus YEL061C, strain CIN8, stronger effect = lower value 0.979 | locus YER015W, strain faa2, stronger effect = lower value 0.98 | locus YER016W, strain bim1, stronger effect = lower value 0.976 | locus YER110C, stronger effect = lower value 0.985 | locus YER111C, strain swi4, stronger effect = lower value 0.983 | locus YER155C, strain BEM2 (second series), stronger effect = lower value 0.938 | locus YER155C, strain BEM2, stronger effect = lower value 0.982 | locus YER167W, strain BCK2, stronger effect = lower value 0.969 | locus YFR010W, strain ubp6, stronger effect = lower value 0.991 | locus YGL078C, strain dbp3, stronger effect = lower value 0.987 | locus YGL086W, strain mad1, stronger effect = lower value 0.96 | locus YGL167C, strain pmr1, stronger effect = lower value 0.963 | locus YGL173C, strain kem1, stronger effect = lower value 0.983 | locus YGL227W, strain vid30, stronger effect = lower value 0.989 | locus YGL240W, strain doc1, stronger effect = lower value 0.97 | locus YGL248W, strain PDE1, stronger effect = lower value 0.991 | locus YGL253W, strain hxk2, stronger effect = lower value 1.01 | locus YGR135W, strain pre9, stronger effect = lower value 0.999 | locus YGR229C, strain SMI1, stronger effect = lower value 0.989 | locus YGR252W, strain gcn5, stronger effect = lower value 1.06 | locus YHR013C, strain ard1, stronger effect = lower value 0.94 | locus YHR027C, strain rpn1, stronger effect = lower value 0.977 | locus YHR079C, strain IRE1 (second series), stronger effect = lower value 0.985 | locus YHR094C, strain hxt1, stronger effect = lower value 0.975 | locus YHR129C, strain ARP1, stronger effect = lower value 0.982 | locus YHR142W, strain chs7, stronger effect = lower value 1.01 | locus YHR200W, strain rpn10, stronger effect = lower value 0.989 | locus YIL066C, strain RNR3, stronger effect = lower value 0.995 | locus YIL073C, strain SPO22, stronger effect = lower value 0.993 | locus YIL125W, strain kgd1, stronger effect = lower value 0.965 | locus YIR030C, strain dcg1, stronger effect = lower value 0.976 | locus YJL092W, strain hpr5, stronger effect = lower value 0.989 | locus YJL095W, strain BCK1 (second series), stronger effect = lower value 0.974 | locus YJL115W, strain asf1, stronger effect = lower value 0.987 | locus YJL129C, strain trk1, stronger effect = lower value 0.927 | locus YJL134W, strain LCB3, stronger effect = lower value 0.975 | locus YJL154C, strain vps35, stronger effect = lower value 0.993 | locus YJL164C, strain tpk1, stronger effect = lower value 0.974 | locus YJL166W, strain qcr8, stronger effect = lower value 0.983 | locus YJL168C, strain set2, stronger effect = lower value 0.98 | locus YJL187C, strain SWE1 (second series), stronger effect = lower value 0.995 | locus YJL187C, strain SWE1, stronger effect = lower value 0.979 | locus YJR043C, strain POL32, stronger effect = lower value 1.02
0.977 (inactive) and 0.85 (active): locus YHR030C, strain SLT2, stronger effect = lower value
